PubChem BioAssay
Active and inactive are the calls of the source.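 The calls were made as follows, unless noted: active = fluorescence slope after compound addition differing from the mean of all screened samples at 99.7% confidence, in either direction; inactive = the rest.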

Tests used:
[1] = inhibitors of TNFa-induced NFkB p65 translocation, primary screen, imaging, HUVEC, MLSMR starter and 10KST1 sets (AID 438;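 active = inhibition above 20% together with a positive visual image hit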;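 also: compound added about 3h40 before a 20 min TNFalpha stimulation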;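 as to inhibition: signal is the nuclear over cytoplasmic p65 intensity ratio per well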); conditions: HUVEC TNFa-induced p65 nuclear translocation; cell count: measured here: nuclei count (cytotoxicity indicator), at 2.08 µM; inhibition: at 2 µM, stronger effect = higher value, 0% TNFa-plus-vehicle, 100% no-TNFa wells
[2] = inhibitors of mutant huntingtin aggregation, primary screen, imaging, exon1htt(103Q)mCFP cells, high-content imaging (AID 483;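 active = visual image review flags a hit and inhibition of aggregation exceeds 20%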;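 also: compound exposure lasted 3 days before fixation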;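 as to nuclei count: percent of the per-plate median nuclei count of sample wells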); conditions: exon1htt(103Q)mCFP cell line, aggregate imaging, at 2 µM; inhibition of aggregation: stronger effect = higher value; nuclei count: measured here: cell count, toxicity
[3] = inhibitors of E-selectin induction by TNFa, primary screen, imaging, HUVEC, immunofluorescence, MLSMR starter and 10KST1 sets (AID 487;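 active = visually confirmed hit in the image check and inhibition above 20%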;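 as to inhibition: signal is fraction of cell area covered by stained E-selectin grains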;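 as to nuclei count: 100% = median nuclei count of all wells on the same plate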); conditions: HUVEC TNFalpha-induced E-selectin immunofluorescence imaging, at 2 µM; inhibition: stronger effect = higher value; nuclei count: measured here: cell number, toxicity
[4] = target: Voltage-gated potassium channel subunit beta-2 (Rattus norvegicus) (UniProt P62483); test: KvBeta enzyme negative modulators, primary screen, biochemical, NADPH fluorescence (AID 622;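 active = fluorescence slope higher than the sample average by over 3 SD, cut at about -0.22 in these data, passing the limit was not always enough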;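 also: slope of raw intensity against log time taken from 70 to 1610 s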); conditions: recombinant KvBeta, 4-cyanobenzaldehyde reduction, at 10 µM, stronger effect = higher value
Voltage-gated potassium channel subunit beta-2 (Rattus norvegicus), sequence (P62483 whole entry, looked up): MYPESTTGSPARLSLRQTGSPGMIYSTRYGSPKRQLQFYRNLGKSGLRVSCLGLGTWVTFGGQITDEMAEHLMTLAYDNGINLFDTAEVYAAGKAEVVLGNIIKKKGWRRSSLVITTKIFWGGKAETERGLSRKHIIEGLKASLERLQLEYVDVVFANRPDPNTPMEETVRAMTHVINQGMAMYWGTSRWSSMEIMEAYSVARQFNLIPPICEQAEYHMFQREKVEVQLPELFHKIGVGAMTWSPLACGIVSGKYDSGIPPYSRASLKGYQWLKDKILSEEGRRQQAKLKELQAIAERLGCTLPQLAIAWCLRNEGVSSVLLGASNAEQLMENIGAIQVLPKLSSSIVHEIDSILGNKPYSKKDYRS

[5] = target: Voltage-gated potassium channel subunit beta-2 (Rattus norvegicus) (UniProt P62483); test: KvBeta positive modulators, primary screen, biochemical, NADPH fluorescence (AID 623;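 active = NADPH fluorescence slope more negative than the mean of all samples by about 3 SD, 99.7% confidence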;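 also: fluorescence intensity change per second fitted from 20 to 320 s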); conditions: Recombinant KvBeta, NADPH fluorescence decrease slope, 10 min; at 10 µM; stronger effect = lower value
[6] = target: Alpha-2C adrenergic receptor (Homo sapiens) (UniProt P18825); test: modulators of alpha2C/GIRK thallium flux, primary screen, cell-based, HEK293 alpha2C/GIRK1/2 (AID 624); conditions: thallium flux BTC fluorescence, at 10 µM, actives lie on both sides;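 also: slope of fluorescence ratio to pre-addition baseline per second over 15 to 24 s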
Alpha-2C adrenergic receptor (Homo sapiens), sequence (P18825 whole entry, looked up): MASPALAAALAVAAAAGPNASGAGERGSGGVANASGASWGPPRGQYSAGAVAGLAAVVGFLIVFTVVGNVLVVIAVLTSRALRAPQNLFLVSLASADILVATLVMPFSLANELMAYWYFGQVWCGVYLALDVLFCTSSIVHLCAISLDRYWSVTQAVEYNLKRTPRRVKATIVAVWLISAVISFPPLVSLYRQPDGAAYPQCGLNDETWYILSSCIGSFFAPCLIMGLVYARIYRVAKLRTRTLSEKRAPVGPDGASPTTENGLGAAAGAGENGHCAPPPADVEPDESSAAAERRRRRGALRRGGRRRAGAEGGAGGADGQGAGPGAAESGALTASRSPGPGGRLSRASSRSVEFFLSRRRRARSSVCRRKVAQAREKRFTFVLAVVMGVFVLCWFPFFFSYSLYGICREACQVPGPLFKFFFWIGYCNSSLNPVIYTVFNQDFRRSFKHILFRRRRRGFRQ

[7] = inhibitors of Sendai virus-induced IRF3 signaling, primary screen, TLR/RLR signaling modifier project, cell-based, Sendai virus stimulus, luciferase, 10K MLSCN set (AID 602276;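 active = inhibition at or above 50% at 10 µM; inactive = inhibition below 50%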;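 also: firefly luciferase from ISG56 promoter only with Renilla not read in this screen; 0% = Sendai virus plus DMSO and 100% = medium plus DMSO without virus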); conditions: HEK293 RL24 IRF3 luciferase reporter, at 10 µM, stronger effect = higher value
[8] = inhibitors of poly I:C-induced TLR3 signaling, primary screen, cell-based, poly I:C stimulus, luciferase, 10K MLSCN set (AID 602277;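 active = inhibition of the reporter signal at or above 50%; inactive = inhibition below 50%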); conditions: HEK293-TLR3 RL24 IRF3 luciferase reporter, at 10 µM, stronger effect = higher value

SMILES | cell count [1] | inhibition [1] | inhibition of aggregation [2] | nuclei count [2] [%] | inhibition [3] | nuclei count [3] [%] | fluorescence slope [4] | NADPH fluorescence slope [5] | slope [6] | inhibition [7] | inhibition [8]
Cc1cccc(-c2nnc(SCC#N)n2-c2cccc(Cl)c2)c1 | 651 | 10.2% (inactive) | 0.4% (inactive) | 118 | 66.1% (inactive) | 109 | -0.441 (inactive) | -2.1e-05 (inactive) | 0.00584 (inactive) | 10.9% (inactive) | 21.3% (inactive)
Clc1ss/c(=N\c2ccccn2)c1Cl | 623 | -6.5% (inactive) | -1.1% (inactive) | 112 | -39.9% (inactive) | 124 | -0.483 (inactive) | -0.000216 (inactive) | 0.0043 (inactive) | -8.89% (inactive) | -24% (inactive)
CCn1cc(C(=O)NCCCOC)c(=O)c2cc(S(=O)(=O)N(C)C3CCCCC3)ccc21 | 559 | -15.1% (inactive) | 18.2% (inactive) | 74.5 | -38.4% (inactive) | 100 | -0.678 (inactive) | 5.7e-06 (inactive) | 0.00665 (inactive) | 6.58% (inactive) | 28.2% (inactive)
CC(C)(C)C1CCc2[nH]nc(C(=O)O)c2C1 (stereo unspecified) | 814 | -2.8% (inactive) | 0% (inactive) | 104 | 2% (inactive) | 121 | -0.607 (inactive) | 1.9e-05 (inactive) | 0.00808 (inactive) | 12.4% (inactive) | 16% (inactive)
CCOC(=O)CSc1nc2c(c(-c3ccc(C)o3)c1C#N)CCCC2 | 430 | -4.4% (inactive) | -20.4% (inactive) | 100 | -63.3% (inactive) | 128 | -0.447 (inactive) | -9.4e-05 (inactive) | 0.00861 (inactive) | 10.2% (inactive) | 18.3% (inactive)
CCOc1ccc(N2CC(C(=O)NCCc3ccc(OC)c(OC)c3)CC2=O)cc1 (stereo unspecified) | 458 | -3.8% (inactive) | -9.6% (inactive) | 112 | -59.3% (inactive) | 163 | -0.456 (inactive) | -3.5e-05 (inactive) | 0.00548 (inactive) | 20.4% (inactive) | 25.1% (inactive)
COc1ccc(C2CC(=O)C(C=NCCCN3CCOCC3)=C(O)C2)cc1 (stereo unspecified) | 392 | -4.9% (inactive) | 14% (inactive) | 80.7 | 3% (inactive) | 87.7 | -0.351 (inactive) | -1.5e-05 (inactive) | 0.00635 (inactive) | 14.7% (inactive) | 32.7% (inactive)
CC(=O)c1c(C)oc2ccc(NS(=O)(=O)c3ccc(O)c(C(=O)O)c3)cc12 | 380 | 8.9% (inactive) | -7.5% (inactive) | 108 | -5.6% (inactive) | 112 | -0.576 (inactive) | -2.5e-05 (inactive) | 0.00663 (inactive) | 7.79% (inactive) | 19.3% (inactive)
CCOc1ccccc1NC(=O)CSc1nnc(Cc2cccn2C)n1-c1ccc(F)cc1 | 529 | -2.9% (inactive) | -9.7% (inactive) | 93.1 | -55.6% (inactive) | 109 | -0.577 (inactive) | -3.6e-05 (inactive) | 0.00579 (inactive) | 12.1% (inactive) | 31.3% (inactive)
COc1ccc(N2CCN(c3ccc(N)cc3C#N)CC2)cc1 | 744 | -6.6% (inactive) | 28.1% (inactive) | 102 | -65.8% (inactive) | 104 | -0.593 (inactive) | -2.3e-05 (inactive) | 0.00782 (inactive) | 3.39% (inactive) | 21.5% (inactive)
COc1ccc(Cl)c(NCCC(=O)O)c1 | 632 | -4.2% (inactive) | 2.2% (inactive) | 110 | -96.7% (inactive) | 130 | -0.453 (inactive) | -0.000352 (inactive) | 0.00574 (inactive) | -8.17% (inactive) | -4.52% (inactive)
Cc1cc(C)n(S(=O)(=O)c2cc(C(=O)O)c(Cl)cc2Cl)n1 | 432 | -0.5% (inactive) | -10.2% (inactive) | 110 | -83.9% (inactive) | 98.4 | -0.387 (inactive) | 4.4e-06 (inactive) | 0.00497 (inactive) | 13.3% (inactive) | 10.3% (inactive)
CCSc1ccccc1C(=O)Nc1cccc(OC)c1 | 421 | 0.8% (inactive) | -0.9% (inactive) | 112 | -1.4% (inactive) | 75 | -0.539 (inactive) | -8.4e-05 (inactive) | 0.00513 (inactive) | -8.73% (inactive) | -15.7% (inactive)
CCOC(=O)CSc1nnc(-c2ccc(Cl)cc2Cl)o1 | 376 | 1.9% (inactive) | -9.2% (inactive) | 93.8 | -57.5% (inactive) | 116 | -0.405 (inactive) | -2.6e-05 (inactive) | 0.00557 (inactive) | 4.99% (inactive) | 2.18% (inactive)
COc1ccc(C2=NO[C@@H]3C(=O)N(c4ccc5c(c4)OCCO5)C(=O)[C@H]23)cc1OC | 608 | -17.3% (inactive) | -8.9% (inactive) | 111 | 11.8% (inactive) | 98.1 | -0.541 (inactive) | 8.6e-06 (inactive) | 0.0052 (inactive) | -13.6% (inactive) | 6.66% (inactive)
COC(=O)c1cccc(NC(=O)CSc2nnc(COc3ccccc3)n2C)c1 | 671 | -5.4% (inactive) | -2.2% (inactive) | 101 | -88% (inactive) | 135 | -0.436 (inactive) | -4.3e-05 (inactive) | 0.00598 (inactive) | 11.9% (inactive) | 14% (inactive)
Nc1nnn(Cc2ccccc2)n1 | 885 | 8.7% (inactive) | 5.4% (inactive) | 114 | -20.6% (inactive) | 114 | -0.566 (inactive) | -2.4e-05 (inactive) | 0.00494 (inactive) | 0.136% (inactive) | 99.3% (active)
CCc1nn2c(N3CCOCC3)cc(C)nc2c1-c1ccc(F)cc1 | 716 | -9.7% (inactive) | -24.7% (inactive) | 101 | -46.2% (inactive) | 114 | -0.465 (inactive) | -0.000126 (inactive) | 0.0049 (inactive) | 10.6% (inactive) | 18.4% (inactive)
CCOc1ccc(C2CC(c3cccc(OC)c3)Nc3nc(N)nn32)cc1 (stereo unspecified) | 562 | 5.4% (inactive) | 15.4% (inactive) | 100 | 36.3% (inactive) | 97.4 | -0.619 (inactive) | 7.9e-07 (inactive) | 0.00629 (inactive) | -7.71% (inactive) | -1.03% (inactive)
CCOc1cccc(-n2nnnc2-c2ccc(OC)cc2)c1 | 208 | 1.2% (inactive) | -34.6% (inactive) | 3.6 | -13.7% (inactive) | 112 | -0.591 (inactive) | -1.5e-05 (inactive) | 0.00569 (inactive) | 43% (inactive) | 61.2% (active)
CC(C)OCCCNC(=O)c1cc2c(s1)CS(=O)(=O)C2 | 215 | 1.9% (inactive) | 7.5% (inactive) | 80.8 | 25.9% (inactive) | 103 | -0.352 (inactive) | -5.6e-05 (inactive) | 0.0057 (inactive) | 5.68% (inactive) | 5.21% (inactive)
CC(=O)c1sc(NC(=O)C2COc3ccccc3O2)nc1C (stereo unspecified) | 604 | -0.3% (inactive) | 24.9% (inactive) | 87.8 | 19.7% (inactive) | 104 | -0.586 (inactive) | -2.4e-05 (inactive) | 0.00774 (inactive) | 15.8% (inactive) | -48.7% (inactive)
COc1ccccc1N1CCN(C(=O)C2CCCO2)CC1 (stereo unspecified) | 405 | 2.5% (inactive) | -0.1% (inactive) | 124 | -14.4% (inactive) | 102 | -0.442 (inactive) | -8.7e-05 (inactive) | 0.0058 (inactive) | 11.6% (inactive) | 24.6% (inactive)
Cc1nnc(SCCn2c(Br)nc3c2c(=O)n(C)c(=O)n3C)s1 | 410 | 3.8% (inactive) | 2% (inactive) | 101 | -12% (inactive) | 109 | -0.374 (inactive) | -1.8e-05 (inactive) | 0.00518 (inactive) | -7.02% (inactive) | -0.072% (inactive)
COC(=O)CSC1=NS(=O)(=O)c2ccccc21 | 340 | 1.2% (inactive) | 19.6% (inactive) | 91.3 | 45.9% (inactive) | 113 | -0.5 (inactive) | -3.6e-05 (inactive) | 0.00571 (inactive) | 20.5% (inactive) | 21.4% (inactive)
O=c1c2c(-c3ccccc3)csc2nc2n1CCC2 | 518 | -18.3% (inactive) | -0.8% (inactive) | 87 | 20.1% (inactive) | 144 | -0.588 (inactive) | -8.9e-06 (inactive) | 0.00513 (inactive) | -15.3% (inactive) | 1.9% (inactive)
